# Assay results published in the supplement of paper PMC11732987, “Enantioselective OTUD7B fragment discovery through chemoproteomics screening and high-throughput optimisation” (Communications Chemistry, 2025).
# Compound: ClCC(=O)NC1(CCCC1)C#N
# Assay: log2 ratio of Biotin-Ahx-Ub-VS probe labelling (compound/DMSO); higher = less target engagement, active = hit call of the paper (q ≤ 0.05, log2 ratio ≤ -1)
# Details: compound concentration: 50uM; treatment time: 3 h
# Experimental: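 Round 2 competitive ABPP in HEK293T lysate. Compounds were tested at 50 and 200 µM for 3 h, followed by Biotin-Ahx-Ub-VS enrichment and diaPASEF LC-MS/MS. Values are the average log2 ratio (compound/DMSO) from an unpaired t-test (n=3 treated, n=26 DMSO).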
# UniProt Q9Y4E8, sequence (Q9Y4E8 whole entry): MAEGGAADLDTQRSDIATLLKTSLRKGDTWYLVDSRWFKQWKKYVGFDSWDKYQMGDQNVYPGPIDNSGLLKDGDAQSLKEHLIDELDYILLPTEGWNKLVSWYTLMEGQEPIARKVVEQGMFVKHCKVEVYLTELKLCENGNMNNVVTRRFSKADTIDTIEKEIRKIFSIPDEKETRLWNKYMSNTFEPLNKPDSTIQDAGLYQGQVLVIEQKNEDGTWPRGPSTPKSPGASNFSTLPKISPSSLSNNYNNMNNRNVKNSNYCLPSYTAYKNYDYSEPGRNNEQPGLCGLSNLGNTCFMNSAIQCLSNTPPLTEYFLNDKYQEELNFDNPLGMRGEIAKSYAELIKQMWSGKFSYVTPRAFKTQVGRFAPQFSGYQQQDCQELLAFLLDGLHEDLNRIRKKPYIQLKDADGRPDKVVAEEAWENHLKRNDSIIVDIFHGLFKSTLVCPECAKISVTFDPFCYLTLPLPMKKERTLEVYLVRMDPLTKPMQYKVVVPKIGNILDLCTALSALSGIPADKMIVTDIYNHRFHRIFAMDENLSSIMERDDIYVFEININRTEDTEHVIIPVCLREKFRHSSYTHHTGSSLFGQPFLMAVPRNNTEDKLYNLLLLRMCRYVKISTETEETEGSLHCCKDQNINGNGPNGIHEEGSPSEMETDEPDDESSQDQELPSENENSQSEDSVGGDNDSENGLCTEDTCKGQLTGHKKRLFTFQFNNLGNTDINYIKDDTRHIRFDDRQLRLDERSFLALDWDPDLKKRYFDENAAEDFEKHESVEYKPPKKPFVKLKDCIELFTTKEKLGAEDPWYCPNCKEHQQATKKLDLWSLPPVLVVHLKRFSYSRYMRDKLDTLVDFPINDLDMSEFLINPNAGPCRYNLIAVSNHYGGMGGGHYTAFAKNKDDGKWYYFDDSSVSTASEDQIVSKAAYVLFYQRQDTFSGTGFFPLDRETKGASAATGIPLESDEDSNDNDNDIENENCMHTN
# UniProt Q9NUU6, sequence (Q9NUU6 whole entry): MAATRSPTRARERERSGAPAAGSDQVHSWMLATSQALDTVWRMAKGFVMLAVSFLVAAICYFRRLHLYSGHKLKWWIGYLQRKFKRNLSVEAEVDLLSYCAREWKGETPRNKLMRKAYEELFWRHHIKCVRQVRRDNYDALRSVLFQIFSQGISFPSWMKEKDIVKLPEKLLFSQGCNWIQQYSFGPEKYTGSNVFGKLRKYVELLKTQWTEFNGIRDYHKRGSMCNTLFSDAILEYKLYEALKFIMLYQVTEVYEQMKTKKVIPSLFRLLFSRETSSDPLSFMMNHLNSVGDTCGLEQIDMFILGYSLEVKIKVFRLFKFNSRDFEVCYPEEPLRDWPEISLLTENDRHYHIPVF
# UniProt P51784, sequence (P51784 whole entry): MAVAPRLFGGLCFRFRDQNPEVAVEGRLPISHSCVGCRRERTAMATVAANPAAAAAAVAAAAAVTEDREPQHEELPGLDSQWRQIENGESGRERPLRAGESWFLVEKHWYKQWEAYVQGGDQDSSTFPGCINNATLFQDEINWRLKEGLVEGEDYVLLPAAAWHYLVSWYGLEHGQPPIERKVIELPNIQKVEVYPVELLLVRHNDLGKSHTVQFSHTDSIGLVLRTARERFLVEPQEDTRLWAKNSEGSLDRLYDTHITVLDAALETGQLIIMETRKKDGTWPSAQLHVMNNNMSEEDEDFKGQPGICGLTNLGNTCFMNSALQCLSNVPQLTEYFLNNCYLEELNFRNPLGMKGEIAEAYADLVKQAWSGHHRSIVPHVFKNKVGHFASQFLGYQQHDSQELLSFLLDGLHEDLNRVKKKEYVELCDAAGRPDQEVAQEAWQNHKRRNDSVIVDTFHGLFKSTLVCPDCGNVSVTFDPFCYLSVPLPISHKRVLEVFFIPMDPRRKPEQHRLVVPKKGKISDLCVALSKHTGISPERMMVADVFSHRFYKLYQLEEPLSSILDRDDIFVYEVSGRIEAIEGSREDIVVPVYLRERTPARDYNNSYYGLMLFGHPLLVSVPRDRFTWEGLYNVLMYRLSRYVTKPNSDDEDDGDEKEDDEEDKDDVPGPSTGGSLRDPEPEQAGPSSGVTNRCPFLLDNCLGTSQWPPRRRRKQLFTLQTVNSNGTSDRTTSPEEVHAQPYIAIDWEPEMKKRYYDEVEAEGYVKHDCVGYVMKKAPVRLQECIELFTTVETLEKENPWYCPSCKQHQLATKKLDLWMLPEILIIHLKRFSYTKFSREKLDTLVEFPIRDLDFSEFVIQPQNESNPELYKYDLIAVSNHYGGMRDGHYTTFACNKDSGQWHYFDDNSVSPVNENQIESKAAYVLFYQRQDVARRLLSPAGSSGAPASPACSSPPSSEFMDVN
# UniProt Q9P2H5, sequence (Q9P2H5 whole entry): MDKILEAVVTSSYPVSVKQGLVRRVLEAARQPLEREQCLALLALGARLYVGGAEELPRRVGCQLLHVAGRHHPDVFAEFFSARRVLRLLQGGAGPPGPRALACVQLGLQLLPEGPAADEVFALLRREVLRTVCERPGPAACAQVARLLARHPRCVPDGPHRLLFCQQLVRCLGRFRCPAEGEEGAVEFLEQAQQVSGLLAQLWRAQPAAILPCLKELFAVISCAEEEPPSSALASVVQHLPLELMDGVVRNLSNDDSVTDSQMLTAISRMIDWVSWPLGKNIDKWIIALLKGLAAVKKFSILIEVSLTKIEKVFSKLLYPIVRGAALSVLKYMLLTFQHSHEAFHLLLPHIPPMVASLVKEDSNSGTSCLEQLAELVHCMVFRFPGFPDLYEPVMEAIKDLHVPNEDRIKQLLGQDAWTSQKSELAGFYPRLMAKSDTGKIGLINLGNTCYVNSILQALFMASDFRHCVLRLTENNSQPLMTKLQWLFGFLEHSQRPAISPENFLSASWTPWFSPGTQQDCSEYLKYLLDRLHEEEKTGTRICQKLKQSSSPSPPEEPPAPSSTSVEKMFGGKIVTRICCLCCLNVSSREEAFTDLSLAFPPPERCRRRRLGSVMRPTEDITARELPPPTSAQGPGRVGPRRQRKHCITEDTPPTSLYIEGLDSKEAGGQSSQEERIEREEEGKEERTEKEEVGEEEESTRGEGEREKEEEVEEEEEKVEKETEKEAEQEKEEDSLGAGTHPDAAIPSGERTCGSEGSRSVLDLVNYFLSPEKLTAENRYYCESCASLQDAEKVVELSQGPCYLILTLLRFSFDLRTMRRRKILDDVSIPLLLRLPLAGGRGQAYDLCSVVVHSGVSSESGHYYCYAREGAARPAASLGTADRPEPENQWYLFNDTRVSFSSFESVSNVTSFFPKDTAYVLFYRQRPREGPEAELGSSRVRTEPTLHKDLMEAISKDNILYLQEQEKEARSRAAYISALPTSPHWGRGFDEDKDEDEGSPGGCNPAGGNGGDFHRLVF
# UniProt P51665, sequence (P51665 whole entry): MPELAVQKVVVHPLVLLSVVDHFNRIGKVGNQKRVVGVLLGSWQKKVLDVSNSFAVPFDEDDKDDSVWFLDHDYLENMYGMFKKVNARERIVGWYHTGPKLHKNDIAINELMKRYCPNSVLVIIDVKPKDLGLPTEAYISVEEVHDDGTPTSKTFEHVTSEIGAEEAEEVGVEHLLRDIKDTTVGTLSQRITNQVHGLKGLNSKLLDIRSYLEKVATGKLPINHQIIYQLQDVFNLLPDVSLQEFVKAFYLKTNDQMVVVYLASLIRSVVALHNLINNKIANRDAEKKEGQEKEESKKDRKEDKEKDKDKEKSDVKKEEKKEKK
# UniProt O15372, sequence (O15372 whole entry): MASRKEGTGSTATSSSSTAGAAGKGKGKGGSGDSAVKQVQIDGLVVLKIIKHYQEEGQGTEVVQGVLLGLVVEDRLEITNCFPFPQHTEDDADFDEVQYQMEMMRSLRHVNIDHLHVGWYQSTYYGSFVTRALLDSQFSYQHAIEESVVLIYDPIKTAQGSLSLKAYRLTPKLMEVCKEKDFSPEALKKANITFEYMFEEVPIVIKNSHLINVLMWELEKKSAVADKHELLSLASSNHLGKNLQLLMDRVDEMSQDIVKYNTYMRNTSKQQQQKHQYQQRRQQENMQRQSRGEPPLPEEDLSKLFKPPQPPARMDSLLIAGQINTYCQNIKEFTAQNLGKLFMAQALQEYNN
# UniProt Q9Y5K5, sequence (Q9Y5K5 whole entry): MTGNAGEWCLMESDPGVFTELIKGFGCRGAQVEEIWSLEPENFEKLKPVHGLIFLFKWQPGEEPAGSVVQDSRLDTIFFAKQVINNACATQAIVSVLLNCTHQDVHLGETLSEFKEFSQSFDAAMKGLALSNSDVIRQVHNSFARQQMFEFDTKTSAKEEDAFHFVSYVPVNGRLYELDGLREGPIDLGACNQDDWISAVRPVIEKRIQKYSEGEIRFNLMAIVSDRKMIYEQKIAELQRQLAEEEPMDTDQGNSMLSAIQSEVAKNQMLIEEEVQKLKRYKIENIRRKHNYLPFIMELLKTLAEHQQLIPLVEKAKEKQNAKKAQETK
# UniProt P54578, sequence (P54578 whole entry): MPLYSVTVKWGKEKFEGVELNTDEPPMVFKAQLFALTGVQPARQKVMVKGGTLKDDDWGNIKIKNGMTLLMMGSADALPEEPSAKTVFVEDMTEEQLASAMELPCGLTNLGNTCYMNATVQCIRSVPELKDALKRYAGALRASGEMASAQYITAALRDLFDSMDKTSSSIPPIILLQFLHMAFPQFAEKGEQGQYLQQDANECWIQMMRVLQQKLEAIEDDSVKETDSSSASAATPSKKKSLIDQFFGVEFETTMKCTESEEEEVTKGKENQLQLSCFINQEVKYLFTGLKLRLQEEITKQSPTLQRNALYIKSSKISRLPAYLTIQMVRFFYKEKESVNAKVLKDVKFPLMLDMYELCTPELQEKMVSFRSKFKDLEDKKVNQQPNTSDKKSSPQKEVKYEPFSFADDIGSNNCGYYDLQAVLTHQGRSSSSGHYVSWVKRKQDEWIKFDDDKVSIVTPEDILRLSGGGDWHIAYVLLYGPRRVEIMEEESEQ
row,Target,log2 ratio of Biotin-Ahx-Ub-VS probe labelling
1,EIF3H (UniProt O15372),-0.0689 (inactive)
2,USP14 (UniProt P54578),0.0754 (inactive)
3,USP19 (UniProt O94966),-0.227 (inactive)
4,UniProt Q9P2H5,-0.223 (inactive)
5,UniProt P51784,0.0618 (inactive)
6,FAM105A (UniProt Q9NUU6),-0.0646 (inactive)
7,PSMD7 (UniProt P51665),-1.2 (inactive)
8,UCHL5 (UniProt Q9Y5K5),-0.245 (inactive)
9,USP15 (UniProt Q9Y4E8),-0.194 (inactive)

# Same assay, conditions: compound concentration: 200uM; treatment time: 3 h
row,Target,log2 ratio of Biotin-Ahx-Ub-VS probe labelling
1,EIF3H (UniProt O15372),0.0852 (inactive)
2,USP14 (UniProt P54578),0.244 (inactive)
3,USP19 (UniProt O94966),-0.0992 (inactive)
4,UniProt Q9P2H5,-0.102 (inactive)
5,UniProt P51784,0.0228 (inactive)
6,FAM105A (UniProt Q9NUU6),0.0452 (inactive)
7,PSMD7 (UniProt P51665),-0.91 (inactive)
8,UCHL5 (UniProt Q9Y5K5),-0.19 (inactive)
9,USP15 (UniProt Q9Y4E8),-0.0271 (inactive)
